Data from PubChem BioAssay AID2685 (National Center for Advancing Translational Sciences (NCATS), 2010).
Among all 320,000 compounds or so, about 2,100 (0.66%) were called active. About 53% were inconclusive and are not listed. Calls follow the shape of the dose curve; as a rule, active = well fitted inhibition curve with a large enough effect in the signal ratio, with a control signal flat (not every such curve was filed as active); inconclusive = small, poorly fitted or top-dose-only effect, or effect the other way, or a change in a side signal; inactive = flat fitted curve, though single readings scatter; the % refers to the signal ratio. For the sample, actives were picked, then their nearest neighbours and some compounds at random.

Experiment: qHTS Assay for Lipid Storage Modulators in Drosophila S3 Cells;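 as to cell number change: cells counted by Cell Tracker Red CMTPX staining in the red channel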; as to lipid storage change, negative = inhibition: % is scaled to controls: 0 for no effect and ±100 for the full control effect
Settings: BODIPY lipid droplet fluorescence, 18-24 h, cells fed with added oleic acid; cell number change: measured here: cell count max response; series mostly up to 46.1 µM
Method in brief: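 Drosophila S3 cells got compounds at several concentrations plus oleic acid (400 uM solution). Laser-scanning cytometry with 488 nm excitation read lipid droplets at 500-530 nm and cells at 575-640 nm. Percent activity was relative to 20 uM Triacsin C.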
Potency is read from the fitted curve at half-maximal effect.

| SMILES | Potency | cell number change [%] | lipid storage change, negative = inhibition |
| --- | --- | --- | --- |
| Cc1ccc2cc(CCNC(=O)c3ccc(S(=O)(=O)N4CCCCC4)cc3)c(=O)[nH]c2c1 |  | 17.8 | 20.6% [at 9.22 µM] (inactive) |
| O=C(NCCOc1nc(N2CCOCC2)nc(N2CCOCC2)n1)Nc1ccccc1 | inactive | -14.8 |  |
| CCc1nc2ccc(C(=O)NCc3ccc(C)o3)cc2nc1CC | inactive | -3.07 |  |
| O=C(Nc1nnc(-c2cccs2)o1)C1CC1 | inactive | -5.18 |  |
| CCNC(=O)CC1SC(=Nc2ccccc2C)N(C)C1=O (configuration not stated) | inactive | 12.4 |  |
| O=C(c1c[nH]c(C(=O)C(Cl)(Cl)Cl)c1)c1ccccc1F | inactive | -11.6 |  |
| CCCCC(CC)C(=O)Nc1ccc(Nc2ccccc2)cc1 (configuration not stated) | inactive | -8.16 |  |
| CC(C)CNC(=O)c1ccc(Cl)c(Cl)c1 | inactive | -14.4 |  |
| O=S(=O)(NCc1ccccc1)c1ccc(-n2cccn2)cc1 | inactive | -18 |  |
| Cc1cccc(N2CCN(C(=O)COc3ccc4c(c3)CCC4)CC2C)c1 (configuration not stated) | 2.06 µM (active) | -2.19 |  |
| Cc1coc2c(C)c3oc(=O)c(CCC(=O)NCCC(=O)O)c(C)c3cc12 | inactive | 7.91 |  |
| N/C(=N\OC(=O)/C=C/c1ccccc1)c1ccccn1 | inactive |  |  |
| COc1c(Cl)cnn(-c2ccccc2)c1=O | inactive | -2.85 |  |
| CCCC(=O)Nc1ccc(Cl)c(NC(=O)c2ccc([N+](=O)[O-])cc2Cl)c1 | inactive | 3.62 |  |
| Cn1cc(S(=O)(=O)N2CCOCC2)cc1C(=O)Nc1cccc(Cl)c1 | 7.31 µM (active) | -6.63 |  |
| CCOC(=O)c1cnc(NCc2ccccc2)nc1C | inactive | -8.98 |  |
| CCN1CCN(Cc2ccc(NC(=O)c3ccc(C)c(NC(=O)c4c[nH]c5cc(C(F)(F)F)ccc5c4=O)c3)cc2C(F)(F)F)CC1 | 10.3 µM (active) | -28.9 |  |
| CCOc1cccc(C(=O)Nc2ccc3ccccc3c2)c1 | inactive | 17.9 |  |
| C(=N\Nc1nc2ccccc2[nH]1)/c1ccccc1 | inactive | -28.7 |  |
| O=C1NC2(CCCCCCC2)C(=O)N1Cc1ccc(F)cc1 | inactive | 7.12 |  |
| COc1ccc2c(COC(=O)CNS(=O)(=O)c3ccc(C)c(C)c3)cc(=O)oc2c1 | inactive |  |  |
| Cc1nnc(SCc2ccc(F)cc2)s1 | 2.06 µM (active) | -1.22 |  |
| CCc1nc(SCC(=O)NCc2ccccc2)c2c(=O)n(C)c(=O)n(C)c2n1 | inactive |  |  |
| Cc1ccc2c(COC(=O)c3ccccc3Br)cc(=O)oc2c1 | inactive | 8.73 |  |

| SMILES | Potency | cell number change [%] | lipid storage change, negative = inhibition |
| --- | --- | --- | --- |
| Cc1cc(C)c(C#N)c(Nc2ccc(F)cc2)n1 | inactive | -10.5 |  |
| CCOC(=O)c1c(NC(=O)COC(=O)Cn2c(C(F)(F)F)nc3ccccc32)sc(C)c1C | inactive | 2.48 |  |
| CC1(C)Cc2c(cnn2-c2cccc(F)c2)C(NC(=O)CN2CCCC2=O)C1 (configuration not stated) | inactive | -1.15 |  |
| O=C(CN1C(=O)NC2(CCCCC2)C1=O)Nc1cccc(S(=O)(=O)N2CCOCC2)c1 | inactive | -0.223 |  |
| O=C(CCn1c(=O)[nH]c2ccsc2c1=O)N1CCN(Cc2ccc3c(c2)OCO3)CC1 | inactive |  |  |
| CC(C)N(C(=O)Cn1c(=O)oc2ccccc21)c1ccccc1 | inactive | 12.3 |  |
| CCOC(=O)Cn1cc([N+](=O)[O-])c(OC)n1 | 23.1 µM (active) | -15 |  |
| COc1ccc(C2CC(c3cccs3)=NN2C(=O)COC(=O)C2CCCCC2)cc1OC (configuration not stated) | inactive |  |  |
| CC(C)NC(=O)CN(Cc1ccccc1)S(=O)(=O)c1ccccc1 | inactive | 1.76 |  |
| Cc1cc(Cl)ccc1NC(=S)NCC(C)C | inactive | -2.85 |  |
| COc1nc(N2CCCC2)nc(-n2nnc(C(C)=O)c2C)n1 | inactive | 9.7 |  |
| Cc1ccc2cccc(Oc3nnnn3-c3ccccc3)c2n1 | inactive | 10.6 |  |
| CN(c1ccc(C(=O)N2CCCCC2)cc1)S(=O)(=O)c1ccccc1 | inactive | -27 |  |
| COc1ccccc1CN1CC(C(=O)N(CCO)Cc2cccs2)CCC1=O (configuration not stated) | inactive | 1.74 |  |
| COc1ccc(N(C)S(=O)(=O)c2cccc(C(=O)Nc3nc(C)c(C(C)=O)s3)c2)cc1 | 1.16 µM (active) |  |  |
| CCN(CC)S(=O)(=O)c1ccc(F)cc1 | inactive | 12.5 |  |
| O=C(Nc1ccc(C(=O)N2CCOCC2)cc1)Nc1cccc(Cl)c1 | inactive | 5.64 |  |
| O=C(COC(=O)c1ccccn1)NCc1ccccc1Cl | inactive |  |  |
| O=C(CN1C(=O)S/C(=C\c2ccccc2)C1=O)NC1CCS(=O)(=O)C1 (configuration not stated) | 20.6 µM (active) |  |  |
| Cc1cc(C)nc(SCC(=O)Nc2nccs2)n1 | inactive | 13.1 |  |
| Cc1cccc(C)c1OCc1cc(C(=O)N2CCC(c3ccncc3)CC2)no1 | inactive | -16.1 |  |
| Cc1ccc(-n2ncc3c(SCc4ccccc4)ncnc32)cc1 | inactive | 8.14 |  |
| Cc1cc2nc(SCC(=O)N(C)C)c3c(c2cc1C)CCCC3 | inactive | -15.1 |  |
| CCn1cc([N+](=O)[O-])c(C(=O)N2CCOCC2)n1 | inactive | -13.3 |  |

| SMILES | Potency | cell number change [%] | lipid storage change, negative = inhibition |
| --- | --- | --- | --- |
| CCN(C(=O)c1ccc(NC(C)=O)cc1)c1ccccc1 | inactive | -17 |  |
| NS(=O)(=O)c1ccc(NC(=O)CSC2=NC(=O)C(c3ccccc3)C(=O)N2)cc1 (configuration not stated) | inactive | -0.978 |  |
| Cc1nc(NCC2CCCO2)c2nnn(Cc3c(F)cccc3Cl)c2n1 (configuration not stated) | inactive | -5.53 |  |
| CCc1ccc(-n2cnc3cc(C(=O)NCC(OC)OC)ccc32)cc1 | inactive | 2.84 |  |
| CC(C)C(NC(=O)COc1ccccc1)C(=O)O (configuration not stated) | 32.6 µM (active) | -18.5 |  |
| CC(=O)NC12CC3CC(C1)CC(C(=O)OCC(=O)NC(=O)c1cccn1C)(C3)C2 | inactive | -12.7 |  |
| O=C(COC(=O)c1ccc(Br)c(S(=O)(=O)N2CCOCC2)c1)NCC1CCCO1 (configuration not stated) | 0.58 µM (active) | -0.879 |  |
| CN=C1SC(CC(=O)Nc2ccc(F)cc2F)C(=O)N1/N=C/c1ccc(OC(F)F)c(OC)c1 (configuration not stated) | inactive | 8.82 |  |
| Cc1cccc(OCC(=O)O/N=C(\N)c2ccccn2)c1C | inactive | -6.52 |  |
| C/C(=N/N=C1/NC(=O)CC(C(=O)Nc2ccccc2)S1)c1cccs1 (configuration not stated) | inactive | 1.13 |  |
| COc1cccc2oc3ccc(C#Cc4ccccn4)cc3c(=O)c12 | 0.731 µM (active) | -5.09 |  |
| O=C(COC(=O)C12CC3CC(CC(C3)C1)C2)Nc1ccc2[nH]c(=O)[nH]c2c1 | inactive |  |  |
| COc1cccc(C(=O)NCCS(=O)(=O)N2CC(C)CC(C)C2)c1 (configuration not stated) | inactive | 28.7 |  |
| CSc1nc(SCC(=O)NC(c2ccccc2)c2ccccc2)c2c3c(sc2n1)CN(C)CC3 | inactive | 7.96 |  |
| CSc1nc(-c2ccc(Cl)cc2)c(C#N)c(=O)[nH]1 | inactive | -0.138 |  |
| OCC[n+]1ccc(/C=C/c2c[nH]c3ccccc23)cc1 | inactive | -1.83 |  |
| COc1ccc(NC(=O)NC2CCCCCCC2)c(OC)c1 | inactive | -0.578 |  |
| O=C(Nc1ccc(F)cc1)c1ccc2[nH]c(=O)c(=O)[nH]c2c1 | inactive | 25.6 |  |
| CCSCCc1nnc(NC(=O)Nc2cccc(C(F)(F)F)c2)s1 | 20.6 µM (active) | -21.6 |  |
| CCn1c(C)[n+](CC)c2ccc(C(=O)N(C)c3ccccc3)cc21 | inactive | 19.5 |  |
| COc1ccc(N2CCN(C(=O)CSc3nnc(C)c(=O)[nH]3)CC2)cc1 | 29.1 µM (active) | 2.46 |  |
| CCOc1cc(/C=N/NC(=O)c2ccncc2)ccc1OC(=O)c1ccccc1 | 12.6 µM (active) | -17.2 |  |
| COc1ccccc1NC(=O)c1ccc(-n2ccnc2)c([N+](=O)[O-])c1 | inactive | 13 |  |
| Clc1ccc(-c2nnc(CNC3CC3)o2)cc1 | inactive | 6.34 |  |

| SMILES | Potency | cell number change [%] | lipid storage change, negative = inhibition |
| --- | --- | --- | --- |
| COC(=O)c1cc(C)sc1NC(=O)CN1CCN(C(=O)c2ccco2)CC1 | 1.84 µM (active) | 3.78 |  |
| CCCCCN(C(=O)CN1CCC(Cc2ccccc2)CC1)c1c(N)n(CCCC)c(=O)[nH]c1=O | inactive | 27.6 |  |
| Cc1cccc(-c2nc(CN3CCCC(C(=O)NC4CCCCCC4)C3)c(C)o2)c1 (configuration not stated) | inactive | 2.33 |  |
| CC(C)Oc1cccc(C(=O)O)c1 | 16.4 µM (active) | 0.0714 |  |
| Cn1c(=O)[nH]c(=O)c2c1nc(Br)n2C/C=N/NC(N)=S | inactive | -9.55 |  |
| CCOC(=O)[C@H]1[C@H]2COc3cc(OC)ccc3[C@@H]2N2C(=O)c3cc(F)c(F)cc3NC(=O)[C@@]12C | 6.51 µM (active) | -3.7 |  |
| Cc1cc(C)c2c(N)c(C(=O)c3ccc(Br)cc3)oc2n1 | inactive | -13.1 |  |
| CCOc1ccccc1C(=O)N1CCC(n2nnc3cc(C(F)(F)F)ccc32)CC1 | inactive |  |  |
| Cc1c(N)cccc1-c1nc2ccccc2[nH]1 | inactive | -2.56 |  |
| O=C(Nc1ccc(N2CCOCC2)cc1)c1cccnc1 | inactive | 3.28 |  |
| COc1cccc(/C=C2\SC(=S)N(CCCC(=O)N3CCCC3)C2=O)c1 | inactive | 19.2 |  |
| CC(NC(=O)CN(C1CCCCC1)S(C)(=O)=O)c1ccccc1 (configuration not stated) | inactive | -4.99 |  |
| S=C(NCC1CCCO1)NC1CCCC1 (configuration not stated) | 1.3 µM (active) |  |  |
| CCCNc1ncnc2nc[nH]c12 | inactive | 19.1 |  |
| c1ccc(CNc2ccc(CNc3ncn[nH]3)cc2)cc1 | inactive | 13.8 |  |
| CCN(CC)S(=O)(=O)c1ccc(/C=C/C(=O)OCC(=O)Nc2cccc3ccccc23)cc1 | inactive | 15.5 |  |
| CCOC(=O)C1CCCCN1Cc1cc(Cl)ccc1O (configuration not stated) | inactive | -14.7 |  |
| COc1cc(C)c(Cl)cc1S(=O)(=O)NCc1ccncc1 | inactive | -7.29 |  |
| CCCS(=O)(=O)Nc1cccc(-c2cn3c(n2)SCC3)c1 | inactive | -21.2 |  |
| O=C(CCCN1C(=O)/C(=C/c2cccs2)SC1=S)NNC(=O)c1ccccc1O | 6.51 µM (active) | -24.1 |  |
| COc1ccc(CC(=O)Nc2nc(-c3ccc(F)c(F)c3)cs2)cc1 | inactive | 17.2 |  |
| Cc1cc(C)n(CCC(=O)N=Nc2c(O)[nH]c3ccc(Br)cc23)n1 | inactive | -11.1 |  |
